Measurements as given in PubChem BioAssay (NCATS).
Inconclusive results are not listed. Entries that show only a call come without a potency. Activity calls are given as the source filed them. Calls come from the whole dose curve; as a rule, active = well fitted curve in the direction sought with a large enough effect; inconclusive = small, poorly fitted or top-dose-only effect, or another doubt; inactive = no such curve, though single readings can be large; an effect the other way counts as inactive or inconclusive.

Columns and labels:
[1] = biological target: Aldehyde dehydrogenase, mitochondrial (Homo sapiens) (UniProt P05091); assay: qHTS for Inhibitors of the Aldehyde Dehydrogenase Family (ALDH2) Primary screen (AID 2061308); note: nearly all actives have a fitted effect of over 55% in size
[2] = biological target: Retinaldehyde dehydrogenase 3 (Homo sapiens) (UniProt P47895); assay: qHTS for Inhibitors of the Aldehyde Dehydrogenase Family (ALDH1A3) Primary screen (AID 2061315)

| SMILES | Potency [1] | Potency [2] |
| --- | --- | --- |
| Cc1cc2c(s1)c1cnn(Cc3cc(Cl)ccc3F)c(=O)c1n2C | inactive | inactive |
| CCC1CCC2(C1)N=C(Nc1nc3ccccc3o1)NC1=C2C(=O)CCC1 (stereo not given) | inactive | inactive |
| FC(F)(F)c1cccc(N2CCN(C(=S)Nc3ccccn3)CC2)c1 | inactive | inactive |
| CC(C)(C)OC(=O)N[C@@H](Cc1ccc(O[S+](=O)([O-])c2cccc3cnccc23)cc1)C(=O)Nc1ccc(-c2ccccc2)cc1 | inactive | inactive |
| COc1cccc(CNc2ccc([S+](=O)([O-])Nc3ccccc3)cc2)c1Cl | inactive | inactive |
| O=C(OCC#CCSc1nnc(-c2ccc3ccccc3c2)o1)c1ccc(F)cc1 | inactive | inactive |
| Cc1cc(N[S+](=O)([O-])c2ccc(NC(=O)Cc3ccc4c(c3)CCCC4)cc2)no1 | inactive | inactive |
| Cc1nc(CNc2ncnc3ccc(-c4oc(-c5ccccc5)nc4C)cc23)cs1 | inactive | inactive |
| Cc1cc2c(s1)c1cnn(Cc3ccc(Cl)c(Cl)c3)c(=O)c1n2C | inactive | inactive |
| O=C(Cc1nnc(CNC(=O)c2ccccc2)s1)Nc1ccc(C(F)(F)F)cc1Cl | inactive | inactive |
| O=C1NS(=O)(=O)c2cc(Cl)ccc21 | inactive | inactive |
| Fc1cc(F)cc(Nc2nc(NC3CCCC3)nc(C3CO3)n2)c1 (stereo not given) | inactive | inactive |
| CC(NCc1ccc2c(c1)nc(NC(=O)c1ccc(-c3cn[nH]c3)s1)n2CC(C)(C)O)C(C)(C)C (stereo not given) | inactive | inactive |
| N#Cc1nc(Nc2cccc(C(F)(F)F)c2)nc(NC2CCCC2)n1 | inactive | inactive |
| Cc1cccc(NS(=O)(=O)c2ccc3c(c2)CCC(=O)N3)c1 | inactive | inactive |
| Cc1ccc(NS(=O)(=O)c2cc3c(cc2N(C)C)NC(=O)CC3)cc1C | inactive | inactive |
| O=C1CCCC2=C1C(c1[nH]ncc1Cl)N=C(Nc1nc3c(Cl)cccc3o1)N2 (stereo not given) | inactive | inactive |
| Cc1cc(C)nc(NC(=S)N2CCN(Cc3cccc4ccccc34)CC2)c1 | inactive | inactive |
| O=S(=O)(c1ccc2c(c1)OCCO2)N1CCN(S(=O)(=O)c2cccc3cccnc23)CC1 | inactive | inactive |
| Cc1cccc(-c2ccc3ncnc(NCc4cccs4)c3c2)c1 | inactive | inactive |
| C#CCOc1ccc(C(C)=O)cc1-c1nnc2n1N=C(c1ccc(OC)c(O[C@@H]3CCOC3)c1)CS2 | inactive | inactive |
| Cc1ccccc1C(=O)N1CCc2cc(-c3nc(NC(=O)CC4CCCCC4)sc3C)ccc21 | inactive | inactive |
| NCc1ccc(Nc2ncc(F)c(Nc3ccccc3)n2)cc1 | inactive | inactive |
| COc1ccc(NC(=O)C2=C(C)NC(Nc3nc4ccccc4o3)=NC2c2ccccc2Br)cc1 (stereo not given) | inactive | inactive |
| CC(C)(C)NS(=O)(=O)c1cccc(-c2nnc(SCc3ccc(C(=O)O)cc3)n2-c2ccccc2)c1 | inactive | inactive |
| Cc1ccc(-c2ccc(=O)n(CC(=O)N(C)C3CCCCCC3)n2)cc1 | inactive | inactive |
| C[C@@H]1[C@H](O)[C@@H]2OC(=O)C3=C2[C@H](CCC3)[C@@]12C[C@@H](c1ccoc1)OC2=O | inactive | inactive |
| CCOC(=O)c1ccoc1-c1ccc2ncnc(NCc3csc(C)n3)c2c1 | inactive | inactive |
| Cc1cc(C)n2ncc(C(=O)Nc3ccc4c(c3)CCC4)c2n1 | inactive | inactive |
| Cc1ccccc1C(=O)N1CCc2cc(-c3nc(NC(=O)Cc4ccc5c(c4)OCCO5)sc3C)ccc21 | inactive | inactive |
